ClpP mod: qHTS Assay for Activators of ClpP; Potency, µM (top dose mostly 57.5 µM); purified B. subtilis ClpP, FRET peptide cleavage, 20 min; ATP-dependent Clp protease proteolytic subunit (Bacillus subtilis (strain 168)), P80244; 340,000 tested, 1.9% active; AID 651965, 2013; active = well fitted falling curve with a large enough effect; inconclusive = small, poorly fitted or top-dose-only effect; inactive = no such curve, though single readings can be large or run the other way; also: the source files actives as falling curves though it sought activators and does not explain the sign; nearly all actives have a fitted effect of over 65% in size
Target sequence (P80244 whole entry, looked up): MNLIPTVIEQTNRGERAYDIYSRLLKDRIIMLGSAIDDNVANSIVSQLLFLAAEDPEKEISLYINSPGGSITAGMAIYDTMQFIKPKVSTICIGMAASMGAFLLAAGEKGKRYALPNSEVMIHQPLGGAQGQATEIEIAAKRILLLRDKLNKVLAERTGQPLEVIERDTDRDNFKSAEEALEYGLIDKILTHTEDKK
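Purified B. subtilis ClpP, 10 microg/mL final in Tris/HCl pH8 with KCl, BSA, glycerol and Tween-20, cleaved an Abz/nitrotyrosine-quenched decapeptide. Fluorescence (ex 320, em 430) was read at 0 and 20 min at room temperature. Delta was normalized to 5.8 microM ADEP and DMSO/no-enzyme controls.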
VP16 counter: Gal4-VP16 reporter inhibition counter-screen; Potency, µM (doses to about 53.6 µM), hits mostly inhibitors; AID 2546; 310,000 tested, 3.5% active; Drosophila S2 Gal4-VP16 UAS-luciferase, luminescence, 20 h;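 also: Gal4-VP16 expression switched on by copper sulfate through the metallothionein promoter; nearly all actives have a fitted effect of over 50% in size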
PINK1 expr mod: changes PINK1 expression. PINK1 immunofluorescence, high-content cytometry, 24 h. Potency, µM (series often up to 76.6 µM), actives largely listed as activators. 410,000 tested, 0.2% active. AID 624263; active = well fitted activation curve with a large enough effect; inconclusive = small, poorly fitted or top-dose-only effect; cell line not stated here; also: nearly all actives have a fitted effect of over 65% in size
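Stable cell line treated 24 h with compounds at 5 concentrations (CCCP controls), then fixed and immunostained for PINK1 plus nuclear and cell stains; PINK1 immunofluorescence quantified by laser-scanning microplate cytometry.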
Sfp inh: Sfp phosphopantetheinyl transferase inhibition; Q9F4F7; Biochemical Sfp PPTase activity, qHTS; Potency, µM, hits mostly inhibitors; 310,000 tested, 3.5% active; AID 1490;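 also: the enzyme is Sfp with the accession as filed and its product quenches rhodamine fluorescence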
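Compounds were incubated with enzyme (final 15 nM) for 15 min at room temperature before substrate addition started the reaction. Fluorescence at 525 nm excitation, 598 nm emission was recorded immediately and after 30 minutes.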
Epigenetic derep: derepresses silenced GFP reporter in murine cells | murine LDR cells, GFP reporter derepression, 30 h | Potency, µM (titrated, usually from 53.9 µM), actives largely listed as activators | 280,000 tested, 0.2% active; also: nearly all actives have a fitted effect of over 60% in size
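Readout is the number of GFP-expressing murine LDR cells, counted by cytometry following washing. Cells were treated with compound for 30 h at 37 C; the stably integrated CMV-GFP locus is normally silent.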
RORgamma inh: ROR gamma (mouse) transcription inhibition; Drosophila S2 Gal4-RORgamma UAS-luciferase reporter, 20 h; Potency, µM (titrated, usually from 53.6 µM), most hits filed as inhibitors; 310,000 tested, 5.4% active; also: nearly all actives have a fitted effect of over 60% in size
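Drosophila S2 cells stably expressing Gal4-DBD/mouse RORγ fusion under metallothionein promoter plus UAS-luciferase; compound 1 h, then 700 uM CuSO4 induction for 20 h at ambient temperature; inhibition read as reduced luminescence.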
Each line names hits and unclear results; the compound was inactive in the other large screens. A selection: hits, their analogues and other compounds. The true share with any hit is near 8.1%. Unless noted, calls follow the shape of the dose curve; as a rule, active = well fitted curve in the direction sought with a large enough effect; inconclusive = small, poorly fitted or top-dose-only effect, or another doubt; inactive = no such curve, though single readings can be large; an effect the other way counts as inactive or inconclusive.

CCCCc1ccc(NC(=S)N2CCN(c3ncccn3)CC2)cc1	VP16 counter inconclusive, RORgamma inh 4.5µM (no result: ClpP mod)
COc1ccccc1Cc1nc2ccccc2nc1SCC(=O)Nc1cc(Cl)ccc1OC	none (no result: VP16 counter, Sfp inh, RORgamma inh)
CCC(=O)Nc1ccc2oc(-c3cccc(C)c3)nc2c1	VP16 counter 2.2µM, RORgamma inh 0.79µM
COC(=O)c1ccc2c(=O)n(Cc3ccc4c(c3)OCO4)c(=S)[nH]c2c1	VP16 counter 3.5µM, RORgamma inh 2.5µM (no result: Epigenetic derep)
COc1ccccc1N1CCN(CC(O)COc2ccc3c(C)cc(=O)oc3c2)CC1 (centres undefined)	ClpP mod 16µM
CN(C)CCCOc1c2ccccc2n(Cc2ccccc2)[n+]1[O-]	none (no result: ClpP mod, PINK1 expr mod, Epigenetic derep)
O=C(COc1cccc(Br)c1)NN=C1c2ccccc2-c2ccccc21	VP16 counter inconclusive, PINK1 expr mod inconclusive, RORgamma inh 20µM
C[C@H](NC(=O)c1nc[nH]c1C(=O)N[C@@H](C)C(=O)OC(C)(C)C)C(=O)OCc1ccccc1	VP16 counter inconclusive, RORgamma inh inconclusive (no result: Epigenetic derep)
O=C(CCn1c(=O)c2cccn2c2cccnc21)Nc1ccccc1Br	none (no result: VP16 counter, Sfp inh, RORgamma inh)
CCn1c(CCCCc2n[nH]c(=S)n2CC)n[nH]c1=S	RORgamma inh 5.6µM
CCc1ccc(NC(=O)C/C(C)=N/NC(=O)COc2ccccc2C)cc1	none (no result: ClpP mod, Epigenetic derep)
C=CCn1c(SC(F)F)nc2scc(-c3ccco3)c2c1=O	VP16 counter 5µM, Sfp inh inconclusive, RORgamma inh inconclusive (no result: ClpP mod, Epigenetic derep)
CCCCC(=O)Nc1ccc(NC(=S)NC(=O)c2cccs2)cc1OC	VP16 counter inconclusive, RORgamma inh 10µM
CCOC(=O)CSC1=NC(=O)/C(=C\c2ccc(Cl)cc2)S1	VP16 counter 13µM, Sfp inh inconclusive
CCOc1cccc(C(=O)N(Cc2ccc(F)cc2)Cc2ccco2)c1	none (no result: VP16 counter, Sfp inh, RORgamma inh)
O=C(c1ccc(Nc2nc3ccccc3n3nnnc23)cc1)N1CCN(c2ccc(F)cc2)CC1	none (no result: VP16 counter, Sfp inh, RORgamma inh)
CC(=O)C1=C(c2ccccc2)N(C(C)=O)n2c(C)nnc2S1	VP16 counter 18µM, RORgamma inh 11µM
CSCC[C@H](NC(=O)[C@H](CCC(N)=O)NC(=O)[C@H](CCCCN)NC(=O)[C@H](CCCNC(=N)N)NC(=O)[C@H](Cc1ccc(O)cc1)NC(=O)[C@H](CCCNC(=N)N)NC(=O)[C@H](CO)NC(=O)[C@H](Cc1ccc(O)cc1)NC(=O)[C@H](CO)NC(=O)[C@H](CC(=O)O)NC(=O)[C@@H](NC(=O)[C@@H](N)Cc1ccccc1)[C@@H](C)O)C(=O)N[C@@H](C)C(=O)N[C@H](C(=O)N[C@@H](CCCCN)C(=O)N[C@@H](CCCCN)C(=O)N[C@@H](Cc1ccc(O)cc1)C(=O)N[C@@H](CC(C)C)C(=O)N[C@@H](C)C(=O)N[C@@H](C)C(=O)N[C@H](C(=O)N[C@@H](CC(C)C)C(=O)NCC(=O)N[C@@H](CCCCN)C(=O)N[C@@H](CCCNC(=N)N)C(=O)N[C@@H](Cc1ccc(O)cc1)C(=O)N[C@@H](CCCCN)C(=O)N[C@@H](CCC(N)=O)C(=O)N[C@@H](CCCNC(=N)N)C(=O)N[C@H](C(=O)N[C@@H](CCCCN)C(=O)N[C@@H](CC(N)=O)C(=O)N[C@@H](CCCCN)C(N)=O)C(C)C)C(C)C)C(C)C	none (no result: ClpP mod, PINK1 expr mod, Epigenetic derep)
CCOC(=O)Nc1ccc2c(c1)N(C(=O)CCN(CC)CC)c1ccccc1S2=O (centres undefined)	VP16 counter 13µM, RORgamma inh inconclusive (no result: Epigenetic derep)
Cc1ccc(S(=O)(=O)OCCc2ccccc2)cc1	none (no result: ClpP mod, PINK1 expr mod)
O=C(Nc1ccc2c(c1)C(=O)N(CC1CCCO1)C2=O)c1cccc(Br)c1 (centres undefined)	ClpP mod 32µM, RORgamma inh inconclusive (no result: PINK1 expr mod)
COc1ccc(OCC(=O)NNC(=O)c2ccccn2)cc1	VP16 counter inconclusive, RORgamma inh 13µM
C/C(=N\OC(=O)c1c(-c2ccccc2Cl)noc1C)c1ccncc1	Sfp inh 5µM (no result: ClpP mod)
Oc1cc2ccccc2cc1-c1n[nH]c(=S)n1Cc1ccco1	Sfp inh 22.4µM, RORgamma inh 12.6µM
CC(C)c1nnc(NC(=O)CC(C)c2ccccc2)s1 (centres undefined)	none (no result: Epigenetic derep)
O=C(COc1ccccc1)Nc1nccs1	VP16 counter inconclusive, RORgamma inh 12.6µM (no result: PINK1 expr mod)
COc1[nH]c(/N=C/c2ccco2)c(C#N)c1C#N	none (no result: VP16 counter, Sfp inh, Epigenetic derep, RORgamma inh)
Cc1sc(NC(=O)C2CCCCC2C(=O)O)c(C(N)=O)c1-c1ccccc1 (centres undefined)	none
COc1cccc(NC(=O)Cn2c(=O)n(-c3cccc(OC)c3)c(=O)c3c4c(sc32)CCCC4)c1	none (no result: VP16 counter, Sfp inh, RORgamma inh)
COc1cc(/C=C2\C(=O)N(c3cccc(C(=O)O)c3)N=C2C)ccc1OCc1ccccc1	none (no result: VP16 counter, Sfp inh, Epigenetic derep, RORgamma inh)
CC(Oc1cccc(Br)c1)C(=O)NNC(=O)c1ccccn1 (centres undefined)	none (no result: VP16 counter, Sfp inh, Epigenetic derep, RORgamma inh)
CCOc1ccccc1CNC(=O)c1cn(-c2ccc(OC)cc2)c(=O)c2ccccc12	none (no result: VP16 counter, Sfp inh, RORgamma inh)

Source: PubChem BioAssay
